Compound activity from PubChem BioAssay.
Only a selection was taken, and hits are over-represented in it overall.
AMPAR-TARP mod: modulators of AMPA receptor GluA2-stargazin complexes | HEK293 GluA2+stargazin, membrane potential dye (FDSS), glutamate EC50; hits were called plate by plate, in both directions | AID 1259245 | hit rate 3.5% among 40,000 | calls only at 30 µM | O88602+P19491;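 active means any of four per-well response measures lying three or more SD from its plate-wide compound average, in either direction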
GIRK2 act: Activates human GIRK2-containing potassium channels; P48051; HEK293 GIRK2/NPY4 cells, thallium flux fluorescence; activation (% efficacy), % for hits at 37.5 µM; 34,000 tested, under 10 active;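 active means primary screen hit, no activity in plain HEK293 cells, and in GIRK2-only cells above 5% efficacy rising with concentration; inactive means the rest, including fluorescent compounds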;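 further: efficacy is normalized control-subtracted fluorescence 15 s after thallium addition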
Calls only.

How did CN(C)S(=O)(=O)c1ccc(C(=O)NCCc2csc3nc(-c4cccc(F)c4)nn23)cc1 do in these assays?
AMPAR-TARP mod: inactive; GIRK2 act: inactive

What do the screens show for `COc1cc(/C=C2\SC(=S)N(c3ccc(O)c(C(=O)O)c3)C2=O)ccc1O`?
AMPAR-TARP mod: inactive

Results for CSc1ccccc1NC(=O)C(=O)NCC1(c2cccs2)CCCC1 ?
GIRK2 act: inactive

How did O=C(Cn1nc(-c2cccnc2)ccc1=O)Nc1nc2ccccc2[nH]1 do in these assays?
AMPAR-TARP mod: active; GIRK2 act: inactive

What do the screens show for `CC(=O)NCCc1nc2ccccc2n1Cc1c(C)cc(C)cc1C`?
AMPAR-TARP mod: inactive; GIRK2 act: inactive

Results for COCCNC(=O)Cc1ccc(NC(=O)c2ccco2)cc1 ?
AMPAR-TARP mod: inactive; GIRK2 act: inactive

What do the screens show for `CN1CCN(/C=C(\C#N)C(=O)NCc2ccccc2)CC1`?
AMPAR-TARP mod: inactive; GIRK2 act: inactive

How did CCOC(=O)C1CCN(C(=O)Cc2csc(Nc3ccccc3)n2)CC1 do in these assays?
AMPAR-TARP mod: inactive; GIRK2 act: inactive

What do the screens show for `CCOC(=O)c1sc2cccc(F)c2c1S(=O)(=O)Nc1cc(Cl)c(OC)cc1OC`?
AMPAR-TARP mod: active

Results for O=S(=O)(c1ccc(Oc2ccccc2)cc1)N1CCN(c2ccc3nncn3n2)CC1 ?
AMPAR-TARP mod: inactive; GIRK2 act: inactive

How did CCCNC(=O)Cn1cnc(CCC)cc1=O do in these assays?
AMPAR-TARP mod: inactive; GIRK2 act: inactive

What do the screens show for `CCOc1ccc(S(=O)(=O)NCCOc2ccc(-c3ccccc3)nn2)cc1`?
AMPAR-TARP mod: active; GIRK2 act: inactive

How did CCC(=O)NCCOc1ccc(-c2cccs2)nn1 do in these assays?
AMPAR-TARP mod: inactive; GIRK2 act: inactive

How did COc1cc(NC(=O)CCCn2nc(-c3ccco3)ccc2=O)cc(OC)c1 do in these assays?
GIRK2 act: inactive

Results for CCOc1ccccc1C(=O)Nc1ccc(OC)c(N2CCCCC2=O)c1 ?
AMPAR-TARP mod: inactive; GIRK2 act: inactive

Results for CSCCn1c(=NC(=O)c2cc(C)no2)sc2cc3c(cc21)OCCO3 ?
AMPAR-TARP mod: active; GIRK2 act: inactive

What do the screens show for `COc1ccc(S(=O)(=O)NCCOc2ccc(-c3ccc(C)cc3)nn2)cc1OC`?
AMPAR-TARP mod: inactive; GIRK2 act: inactive

How did CN1C(=O)Cc2cc(NC(=O)Nc3cccc(Cl)c3)ccc21 do in these assays?
AMPAR-TARP mod: active; GIRK2 act: inactive

What do the screens show for `O=C(CSc1nc(=O)n(Cc2ccco2)c2c1CCC2)NC1CCCCC1`?
AMPAR-TARP mod: inactive; GIRK2 act: inactive

How did O=C(c1ccccc1)N1N=C(c2ccc(F)cc2)CC1c1ccc2nccnc2c1 (stereo not given) do in these assays?
GIRK2 act: inactive

How did CCC(CC)C(=O)Nc1cc(C)nn1-c1nc2c(cnn2-c2cccc(C)c2)c(=O)[nH]1 do in these assays?
AMPAR-TARP mod: active; GIRK2 act: inactive

What do the screens show for `CCOC(=O)c1sc(NC(=O)c2ccn(CC)n2)nc1C`?
GIRK2 act: inactive

Results for CCn1nccc1C(=O)Nc1sc2c(c1C(N)=O)CCN(C(C)=O)C2 ?
AMPAR-TARP mod: inactive; GIRK2 act: inactive

Results for Cc1ccc2nc(NC(=O)c3ccc(S(=O)(=O)C(C)C)cc3)sc2c1 ?
AMPAR-TARP mod: active

How did CS(=O)(=O)N1CCCCC1C(=O)N(Cc1ccccc1)Cc1ccccc1 (stereo not given) do in these assays?
AMPAR-TARP mod: active; GIRK2 act: inactive

What do the screens show for `O=C(CSCc1ccccc1)NCC1CCN(C(=O)c2cc3ccccc3o2)CC1`?
AMPAR-TARP mod: inactive; GIRK2 act: inactive

What do the screens show for `COc1ccc(S(=O)(=O)NCCOc2ccc(-c3ccc(F)cc3)nn2)cc1F`?
AMPAR-TARP mod: active; GIRK2 act: inactive

What do the screens show for `CCOC(=O)C1CCN(C(=O)C2(c3cccs3)CCOCC2)CC1`?
AMPAR-TARP mod: inactive; GIRK2 act: inactive

How did O=C(Nc1ccc2ncsc2c1)c1cccc([N+](=O)[O-])c1 do in these assays?
AMPAR-TARP mod: active; GIRK2 act: inactive

How did O=C(COc1ccc(C(=O)c2ccccc2)cc1)NCCn1nc(-c2cccs2)ccc1=O do in these assays?
AMPAR-TARP mod: inactive; GIRK2 act: inactive

Results for CCOc1cn(-c2ccc(F)cc2)nc1C(=O)N1CCCCC1 ?
AMPAR-TARP mod: inactive; GIRK2 act: inactive

What do the screens show for `CS(=O)(=O)N1CCCC(C(=O)N(Cc2ccccc2)Cc2ccccc2)C1` (stereo not given)?
AMPAR-TARP mod: inactive; GIRK2 act: inactive

Results for CSc1ccccc1NC(=O)c1ccc(=O)n(Cc2ccccc2Cl)c1 ?
AMPAR-TARP mod: active; GIRK2 act: inactive

How did C=CCc1cccc2cc(C(=O)N3CCN(CCOc4ccc(C)cc4)CC3)c(=O)oc12 do in these assays?
AMPAR-TARP mod: inactive; GIRK2 act: inactive

What do the screens show for `COc1cccc(C(=O)N(CCCn2ccnc2)c2nc3c(F)cccc3s2)c1OC`?
AMPAR-TARP mod: inactive; GIRK2 act: inactive

Results for COc1ccc(N2CC(C)Cn3c2nc2c3c(=O)n(CC(=O)O)c(=O)n2C)c(OC)c1 (stereo not given) ?
AMPAR-TARP mod: inactive

What do the screens show for `Cc1ccc(S(=O)(=O)Nc2ccc3nnc(C)n3n2)cc1`?
AMPAR-TARP mod: inactive; GIRK2 act: inactive

Results for COc1ccc(Nc2nc(N3CCCC3)c3ccccc3n2)cc1 ?
AMPAR-TARP mod: active

What do the screens show for `O=C(NCc1ccccc1Cl)c1coc(NC(=O)c2ccco2)n1`?
AMPAR-TARP mod: inactive; GIRK2 act: inactive

How did COc1ccc(NC(=O)Nc2cc(N3CCCS3(=O)=O)ccc2C)cc1OC do in these assays?
AMPAR-TARP mod: inactive; GIRK2 act: inactive

How did O=C(NCc1ccccc1)C(=O)NCC1CCN(Cc2ccco2)CC1 do in these assays?
AMPAR-TARP mod: inactive; GIRK2 act: inactive

Results for O=C(Nc1ccc2c(c1)CN(S(=O)(=O)c1ccccc1)CC2)c1ccc2nsnc2c1 ?
AMPAR-TARP mod: active; GIRK2 act: inactive

What do the screens show for `O=C(N1CCC(Cn2cccn2)CC1)C1(c2ccc(Cl)cc2)CCCC1`?
AMPAR-TARP mod: active; GIRK2 act: inactive

How did O=C(CCCCn1c(=O)[nH]c2ccccc2c1=O)NC1CCCCCC1 do in these assays?
AMPAR-TARP mod: inactive; GIRK2 act: inactive

What do the screens show for `COc1cc([N+](=O)[O-])ccc1NC(=O)c1ccc(=O)n(Cc2ccc(Cl)cc2)c1`?
AMPAR-TARP mod: inactive; GIRK2 act: inactive

Results for CCCS(=O)(=O)N1CCCc2cc(NS(=O)(=O)c3cc(C)ccc3OC)ccc21 ?
AMPAR-TARP mod: active

Results for O=C(Nc1cccs1)N1CCN(Cc2nc(-c3ccc(F)cc3)cs2)CC1 ?
AMPAR-TARP mod: inactive; GIRK2 act: inactive

Results for CC(=O)N1CCc2c(sc(NC(=O)c3cc(C)no3)c2C#N)C1 ?
AMPAR-TARP mod: inactive; GIRK2 act: inactive

How did COc1cc(/C=C2\SC(=S)N(c3ccc(O)cc3)C2=O)cc(OC)c1OC do in these assays?
AMPAR-TARP mod: inactive

How did COC(=O)N1CCC(CNC(=O)C(=O)Nc2ccccc2C#N)CC1 do in these assays?
AMPAR-TARP mod: inactive; GIRK2 act: inactive

Results for CN1C(=O)Cc2cc(NC(=O)Nc3ccc(Cl)c(Cl)c3)ccc21 ?
AMPAR-TARP mod: inactive; GIRK2 act: inactive

What do the screens show for `COCCNC(=O)C(=O)NCc1ccco1`?
AMPAR-TARP mod: inactive; GIRK2 act: inactive

Results for COc1cc(Cl)c(C)cc1NC(=O)c1ccccc1OC ?
AMPAR-TARP mod: inactive; GIRK2 act: inactive
